D2 ag-1: Beta-Arrestin HTS for Positive Allosteric Modulators of the Human D2 Dopamine Receptor: Agonists; D(2) dopamine receptor (Homo sapiens), P14416; DiscoveRx PathHunter D2 beta-arrestin, luminescence, 90 min; 100% = 57 uM dopamine signal; activation, % (no concentration beside the values); 360,000 tested, 0.084% active; AID 624465, 2012; in the data active means activation above about 40%; inconclusive means between about 15% and that limit
Target sequence (P14416 whole entry, looked up): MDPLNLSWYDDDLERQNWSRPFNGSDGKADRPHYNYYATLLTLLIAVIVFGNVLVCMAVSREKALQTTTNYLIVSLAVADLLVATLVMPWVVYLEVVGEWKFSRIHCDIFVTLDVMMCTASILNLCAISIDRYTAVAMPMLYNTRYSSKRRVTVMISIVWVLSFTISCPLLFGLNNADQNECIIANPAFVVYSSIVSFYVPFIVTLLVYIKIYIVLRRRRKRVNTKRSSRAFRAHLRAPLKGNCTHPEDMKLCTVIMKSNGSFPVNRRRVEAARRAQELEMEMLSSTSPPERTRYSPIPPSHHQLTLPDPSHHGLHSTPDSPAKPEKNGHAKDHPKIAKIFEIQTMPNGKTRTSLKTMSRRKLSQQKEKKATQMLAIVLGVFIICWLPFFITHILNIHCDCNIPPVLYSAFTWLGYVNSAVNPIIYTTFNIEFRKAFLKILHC
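Agonist mode: compounds alone added to overnight-plated D2 PathHunter cells for 90 min at 37 C, with 57 uM final dopamine (EC100) defining full response. Beta-arrestin recruitment detected by chemiluminescent reagent, read after 1 h at ambient temperature.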
D2 PAM-1: Beta-Arrestin HTS for Positive Allosteric Modulators of the Human D2 Dopamine Receptor: Potentiators | DiscoveRx D2 beta-arrestin cells, luminescence, 90 min; 100% = 57 uM dopamine signal | 360,000 tested, 0.23% active | potentiation, % (concentration not given with the values) | D(2) dopamine receptor (Homo sapiens), P14416 | AID 624464, 2012; in the data active means potentiation above about 50%; inconclusive means mostly about 30% to 49%
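PathHunter beta-arrestin assay in DiscoveRx D2 cells. Compounds were added with an EC20 of dopamine (50 nM final) for 90 min at 37 deg C. Luminescence was read 1 h after detection reagent, with 57 uM dopamine as the EC100 control.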
D2 antagonist: HTS Assay for Allosteric Antagonists of the Human D2 Dopamine Receptor: Primary Screen for Antagonists. D(2) dopamine receptor (Homo sapiens), P14416. HEK293 TREx D2 cells, calcium flux, dopamine EC80. inhibition, % at 10 µM. 340,000 tested, 2% active; in the data active means inhibition above about 30%; inactive means below that, where a call was filed; further: 0% is about no effect
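Dopamine at EC80 is the agonist stimulus; test compounds precede it by 180 s. Calcium flux read kinetically in a force-coupled, inducible HEK293 T-REx D2 cell line.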
D2 PAM-2: HTS Assay for Positive Allosteric Modulators of the Human D2 Dopamine Receptor: Primary Screen for Potentiators; D(2) dopamine receptor (Homo sapiens), P14416; HEK293 T-REx D2, calcium flux, EC20 dopamine potentiation; potentiation, % at 10 µM; 340,000 tested, 0.34% active; AID 485347, 2010;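 active means potentiation over 3 SD above the plate norm, cut at about 30% in these data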; further: 0% is about no effect
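Tetracycline-induced Hek293 Trex D2 cells, force-coupled to calcium, loaded with no-wash calcium dye. Compound added with 180 s kinetic read for agonism, then EC20 dopamine and a further 180 s read for potentiation.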
D2 ag-2: HTS Assay for Allosteric Agonists of the Human D2 Dopamine Receptor: Primary Screen for Agonists; D(2) dopamine receptor (Homo sapiens), P14416; 340,000 tested, 0.53% active; activation, % at 2 µM; HEK293 T-REx D2 cells, calcium flux agonist mode; AID 485358, 2010;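 active means activation over 3 SD above normal in the single-dose calcium agonist read, cut at about 30% in these data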; further: 0% is about no effect
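Calcium-flux readout, 1 cycle/sec over 180 s following compound pin transfer, in inducible HEK293 Trex D2 cells (force-coupled); dopamine controls included. Positive calcium responses during this window marked compounds as potential agonists.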
D3 arrestin ag: qHTS of D3 Dopamine Receptor Agonist: D3 Dopamine Receptor B-arrestin Agonist Confirmatory Assay; shares compounds with D2 ag-2; DiscoveRx D3 beta-arrestin cells, luminescence, 90 min; Potency, µM (highest dose often 76.9 µM), for the others: at the highest dose activation, usual class: activators; 2,300 tested, 4% active;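 further: potency means the concentration at half of the fitted maximal effect; 100% = dopamine control response; nearly all actives have a fitted effect of over 70% in size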
D2 ag-3: qHTS of D3 Dopamine Receptor Agonist: D2 Dopamine Receptor B-arrestin Agonist Counterscreen | 2,300 tested, 5.9% active | shares compounds with D2 ag-2 | Potency, µM (top dose mostly 76.9 µM), without a hit: at the highest dose activation, hits mostly activators | DiscoveRx PathHunter D2 beta-arrestin, luminescence, 90 min; response scale: percent relative to full dopamine signal | AID 720507, 2013; further: potency means the concentration at half of the fitted maximal effect; % of control where 0% means no effect; nearly all actives have a fitted effect of over 70% in size
Numbers without * were called inactive; ? = inconclusive; . = not tested or not shown. Shown are actives, neighbours in structure and some others; about 2.4% of the full set was active somewhere. Unless noted, the call rests on the fitted dose curve; in most records, active means well fitted activation curve with a large enough effect; inconclusive means small, poorly fitted or top-dose-only effect; inactive means flat fitted curve, though single readings scatter.

SMILES | D2 ag-1 | D2 PAM-1 | D2 antagonist | D2 PAM-2 | D2 ag-2 | D3 arrestin ag | D2 ag-3
Cc1cc(C)c(C)c(OCC(O)CN2CCN(c3ccccn3)CC2)c1 (stereo not drawn) | 48.0* | -2.8 | 91.6* | -29.3 | 66.3* | 3.98µM* | 3.98µM*
CCCN1CCC(NC(=O)Cc2ccccc2C)CC1 | -3.9 | -4.9 | 1.3 | -12.6 | 0.8 | . | .
Cc1nn2c(=O)cc(COC(=O)c3ccccc3NC(=O)C(C)C)nc2s1 | . | . | . | -2.7 | -1.5 | . | .
Clc1ccccc1CN1CCc2nc(N3CCN(c4ncccn4)CC3)ncc2C1 | . | . | . | -7.2 | 22.4 | . | .
CC1(C)Cc2cccc(OCC(O)CN3CCN(c4ccccn4)CC3)c2O1 (stereo not drawn) | ? | -4.0 | 60.3* | -25.3 | 72.3* | ? | ?
Fc1ccccc1N1CCN(C2CCCN(Cc3ccccc3C(F)(F)F)C2)CC1 (stereo not drawn) | -2.4 | -3.6 | . | -8.5 | . | 2.8% | 21.3%
CCC(c1nnnn1Cc1ccc2c(c1)OCO2)N1CCN(c2ccccc2)CC1 (stereo not drawn) | ? | 0.3 | 78.7* | -33.2 | 80.0* | 3.4% | ?
COc1ccc(/[N+]([O-])=C/c2ccco2)cc1 | 6.4 | 0.2 | -7.6 | -2.2 | 0.5 | 3.8% | 9.7%
COC(=O)C1=C(C)Nc2nnnn2C1c1cccnc1 (stereo not drawn) | -2.0 | -2.6 | . | . | . | . | .
CC(=O)c1[nH]c(C)c(C(=O)NCc2ccc(Cl)cc2)c1C | . | . | . | 5.6 | -0.1 | . | .
COc1ccc(OC)c(-c2nc(CN3CCN(C(=O)c4ccco4)CC3)c(C)o2)c1 | 7.5 | -11.1 | 16.0 | -10.9 | 49.2* | 4.8% | 6.7%
CSc1ccc(CNC(=O)Cc2csc3ccccc23)cc1 | . | . | . | 3.4 | 1.0 | . | .
Cc1ccn2c(=O)c(C(=O)NCCc3ccccc3)c(O)nc2c1 | . | . | . | 10.2 | -0.4 | . | .
O=C(Nc1ccccc1)c1nc[nH]c1C(=O)N1CCc2ccccc2C1 | 2.0 | -18.3 | 10.2 | -26.6 | -0.5 | . | .
Cc1ccc(-c2nnc(Nc3ccc(O)cc3)c3ccccc23)cc1S(=O)(=O)NCc1nc2ccccc2[nH]1 | . | . | . | 18.0 | . | . | .
Cc1cc(C)cc(NC(=O)CSc2nc3c([nH]c4ccccc43)c(=O)n2-c2ccc(F)cc2)c1 | . | . | . | 16.2 | -1.3 | . | .
CCS(=O)(=O)N1CCC(C(=O)NCCCN2CCN(c3ccccc3F)CC2)CC1 | ? | 17.7 | 86.4* | -17.9 | 68.7* | ? | ?
COc1cccc(CN(C)C(=O)c2cccc(S(=O)(=O)N3CCN(Cc4ccccc4)CC3)c2)c1OC | -2.8 | -12.4 | 0.1 | -0.1 | 1.9 | 29.3% | 20.1%
Oc1ccc(C(=S)N2CCCC2)cc1 | -2.2 | -4.0 | 9.2 | -5.5 | 0.5 | . | .
COc1cccc(C(=O)Nc2ccc3nc(SCC(=O)N4CCOCC4)sc3c2)c1 | . | . | . | 4.8 | -0.3 | . | .
CCn1cc2nc(SCc3cc(C)ccc3C)n(Cc3ccc(Cl)cc3)c(=O)c2n1 | . | . | . | 3.0 | 0.4 | . | .
CCOC(=O)C1CCCN(C(=O)Cn2nc(CC)n3c(cc4occc43)c2=O)C1 (stereo not drawn) | . | . | . | 8.8 | 0.2 | . | .
O=C(CN1CCc2ccccc2C1)Nc1ccccc1F | ? | 1.0 | 64.5* | -17.5 | 46.7* | ? | 22.6%

Compound activity deposited in PubChem BioAssay by National Center for Advancing Translational Sciences (NCATS).
